Bioassay records from PubChem.
esBAF inh = SWI/SNF esBAF complex inhibition; reporter increase, % at 12.5 µM; 350,000 compounds, 2% hits; mouse ES cells, Bmi1-luciferase knock-in reporter, 24 h; 100% = twice the neutral-well signal; in the data active = activation above about 40%; inconclusive = no clear call, values can overlap the other calls;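 note: 0% = median of the plate's neutral control wells and 100% = double that signal; a rise in the Bmi1 reporter signal indicates esBAF inhibition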
MITF act = increases MITF-driven TRPM1 promoter luciferase signal; SK-MEL-5 TRPM1-promoter luciferase, 24 h; % of positive control, neutral wells = 0; activation, % at 12.5 µM; 300,000 compounds, 0.75% hits;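 active = mean activation of at least 80% with every replicate also reaching 80%; inconclusive = mean reaches 80% but some replicate falls short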;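 note: 0% = neutral control wells and 100% = parthenolide positive control wells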
HSF1 inh = HSF1 inhibition. NIH3T3-HGL HSE-luciferase, MG132-induced, luminescence 8 h; hits give low values. activity change, negative = inhibition, % at 7.5 µM (by protocol). 300,000 compounds, 0.77% hits;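 active = more than half of replicate wells show activity change below -50%, luminescence cut by over half; inconclusive = some wells, but at most half, below -50%; inactive = no replicate well below -50%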;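 note: luciferase reports HSF-1 transcriptional activity via heat shock element; 0% = median of DMSO wells and -100% = zero luminescence signal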
SMARCA2 act = activators of SMARCA2 function. MG213 cells, MMTV-luciferase reporter, dexamethasone, overnight. activation, % at 9.1 µM. 370,000 compounds, 1% hits. AID 652017; in the data active = activation above about 7.8%;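 note: 0% = vehicle wells and 100% = reference activator wells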
Wnt act = Wnt/beta-catenin pathway activation; Wnt/beta-catenin reporter cell assay, activator, plate reader; AID 743398; 300,000 compounds, 1.2% hits; activation, % at 9.35 µM; in the data active = activation above about 30%, passing the limit was not always enough; inconclusive = no clear call, values can overlap the other calls;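 note: 0% = neutral control wells and 100% = positive control wells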
HSF1 activator = increases HSF-1 driven luciferase reporter signal; 300,000 compounds, 1.7% hits; activation, % at 9 µM; NIH3T3-HGL HSF-1 luciferase reporter, MG132, 8 h; 100% = twice DMSO control signal;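 active = mean replicate activation of at least 50% with a set share of replicates each reaching 50%; inconclusive = only one of those two conditions met; inactive = mean below 50% and too few replicates reaching it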;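 note: 0% = median of the neutral control wells and 100% = twice that signal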
Numbers without * were called inactive; ? = inconclusive; · = no result shown. This is a sample that favours compounds with a hit; in the whole collection about 4.3% have one here.

SMILES | esBAF inh | MITF act | HSF1 inh | SMARCA2 act | Wnt act | HSF1 activator
COc1ccc(C(=O)COC(=O)/C=C/c2ccccc2[N+](=O)[O-])cc1 | -5.2 | 13.2 | · | -1.2 | 0.0 | ·
O=C(Nc1ccc2nsnc2c1)c1cccs1 | · | -7.2 | -1.5 | 4.3 | 9.0 | 3.7
O=C(NCc1ccccc1)[C@H]1[C@H](CO)[C@H]2Cn3c(ccc(-c4cccnc4)c3=O)[C@H]2N1Cc1cocn1 | -4.9 | · | · | · | · | ·
Cc1c(C(=O)Nc2nc3ccccc3[nH]2)oc2c(Cl)cccc12 | 48.8* | 5.5 | 14.1 | 2.1 | -3.4 | 18.7
CC1CCC(NC(=O)c2ccc(NC(=O)CC3SC(N4CCCC4)=NC3=O)cc2)CC1 (stereo not given) | 65.8* | 76.1 | 2.9 | 4.6 | 27.7 | 2.0
COc1ccc2occ(C(=O)c3cccs3)c2c1 | 39.7 | ? | 35.5 | 1.9 | · | 78.2*
Cc1cc(Nc2ccc(Cl)cc2)nc(-c2ccccc2O)n1 | 10.9 | 24.3 | -2.6 | 2.1 | 3.7 | -8.9
COc1ccc(CN2C[C@@H](C)[C@H](OC)CN(C)C(=O)c3ccc(NC(=O)c4nc5ccccc5s4)cc3OC[C@@H]2C)cc1 | 33.0 | · | · | · | · | ·
CCc1cccc(NC(=O)C2CCCN(S(=O)(=O)c3cccs3)C2)c1 (stereo not given) | 2.7 | -9.7 | -73.1* | -0.3 | -4.5 | -79.0
Cc1c(O)ccc(/C(Cc2ccc3ccccc3n2)=N\O)c1O | 44.6* | · | 38.5 | -2.3 | 36.1* | 69.6*
Cc1cc(C)c(C(CC(=O)c2cccs2)C(C#N)C#N)c(C)c1 (stereo not given) | · | 44.0 | 84.7 | 5.6 | 49.2* | 122.5*
O=C(NCC[C@H]1CC[C@@H](NS(=O)(=O)c2ccc(Cl)cc2)[C@@H](CO)O1)c1ccc2c(c1)OCO2 | 6.5 | · | · | · | · | ·
NCCCC(=O)O | 0.1 | 3.9 | -70.4* | -3.8 | -3.9 | -75.8
CCCNC(=O)c1noc2c1CCc1cc(OC)ccc1-2 | 19.7 | 63.4 | 17.6 | 5.0 | -0.3 | 66.7*
CCCNC(=O)C[C@@H]1C[C@@H]2c3cc(NC(=O)c4cccnc4)ccc3O[C@@H]2[C@H](CO)O1 | 0.7 | · | · | · | · | ·
CCCOc1ccc(C(=O)N2CCCc3ccccc32)cc1 | 10.0 | · | -8.4 | -0.7 | · | 2.6
CC(=O)Nc1cc(C(=O)N(C)Cc2ccco2)ccc1Sc1ccc(C)cc1 | · | 2.2 | -80.9* | -4.5 | · | -84.9
Cc1ccc(NC(=O)c2cc3c(s2)CCCC3)cc1 | ? | 147.7* | 34.5 | -1.0 | 60.6* | ?
CCN(/N=C/c1ccc(Cl)cc1)c1cc(=O)n(C)c(=O)[nH]1 | · | -11.9 | 13.8 | 1.7 | -2.3 | 18.9
COC(=O)Nc1ccc(SCC(=O)c2ccc(Cl)cc2)cc1 | 3.2 | -0.1 | 71.7 | -1.9 | -0.9 | 107.5*
CCCCN(Cc1cc2cc(OC)ccc2[nH]c1=O)C(=O)c1ccco1 | 7.1 | -7.7 | 36.2 | 0.1 | -2.5 | 76.5*
Cc1ccc(NCc2nc3ccccc3n2C)c(C)c1 | -17.4 | -16.2 | 32.7 | 2.2 | 39.7* | 63.6*
O=C(COc1ccccc1Cl)Nc1ccc2c(c1)OCCO2 | 48.5* | 53.6 | 16.1 | 5.5 | · | 20.2
Cc1oc(=O)c(NC(=O)c2ccccc2)cc1C(=O)c1ccccc1 | · | · | 79.4 | 6.9 | · | 121.4*
OC[C@@H]1CN(Cc2ccc(-c3ccccc3)cc2)C[C@H](n2cnc3c(NCc4ccc(F)cc4)ncnc32)O1 | -10.5 | · | · | -9.8 | · | ·
SMILES | esBAF inh | MITF act | HSF1 inh | SMARCA2 act | Wnt act | HSF1 activator
CSc1ncccc1C(=O)OCC(=O)c1cc(C)n(CC2CCCO2)c1C (stereo not given) | -28.7 | 24.2 | -52.0* | -3.9 | 9.6 | -58.1
Cc1ccc(S(=O)(=O)NC(=O)NC(C)Cc2ccccc2)cc1 (stereo not given) | -1.5 | 0.5 | 2.1 | 1.1 | -3.0 | 0.9
COc1ccc(/[N+]([O-])=C/c2ccco2)cc1 | 55.2* | 89.1* | · | 6.0 | 45.6* | ·
O=C(O)c1ccc(N/N=C/C=C/c2ccccc2[N+](=O)[O-])cc1 | 78.7* | 112.4* | -3.6 | -0.2 | 10.4 | 32.3
O=C(NN=C1CCN(Cc2ccccc2)CC1)c1ccccc1O | · | 1.7 | -3.0 | -2.9 | -1.3 | -0.3
O=C(c1cccc(F)c1)N1C[C@@H]2[C@H](c3ccccc31)[C@H](CO)N2C(=O)C1CCCC1 | -2.9 | · | · | · | · | ·
COc1ccc(C(=O)Nc2ccccc2C(=O)N/N=C/c2cccc3ccccc23)cc1 | -9.4 | · | -71.8* | -0.3 | · | -76.3
Cc1ccccc1OCC(=O)Nc1ccc2c(c1)OCCO2 | · | 125.5* | 9.2 | 2.1 | 38.5* | -1.3
Cc1nc([N+](=O)[O-])cn1CC(O)c1ccc(Cl)cc1 (stereo not given) | · | · | -4.5 | -4.3 | 36.9* | 8.3
O=c1[nH][nH]c(-c2ccccc2O)c1C(C[N+](=O)[O-])c1ccccc1 (stereo not given) | · | -10.6 | 164.7 | -0.9 | · | 228.2*
CCN1[C@@H]2Cn3c(ccc(-c4ccccc4OC)c3=O)[C@H]1[C@@H](C(=O)N[C@@H](C)c1ccccc1)[C@@H]2CO | 2.9 | · | · | · | · | ·
CC1(C(=O)NS(=O)(=O)c2ccc(C#N)cc2)CCN1C(=O)c1cccc(F)c1 (stereo not given) | -1.7 | · | · | -3.2 | 49.1* | ·
COc1ccc(NC(=O)N(C)C[C@H]2Oc3cc(-c4cccc(C(=O)N(C)C)c4)ccc3S(=O)(=O)N([C@@H](C)CO)C[C@H]2C)cc1 | -3.2 | · | · | · | · | ·
O=C(NCc1cccs1)c1ccccc1[N+](=O)[O-] | · | -6.1 | -69.6* | 3.5 | 3.5 | -76.4
CO[C@H]1CN(C)C(=O)c2cc(NC(=O)C3CC3)ccc2OC[C@H](C)N(C(=O)c2ccccc2F)C[C@@H]1C | -4.2 | · | · | · | · | ·
COC(=O)C[C@H]1CC[C@@H]2[C@@H](COc3ccc(NC(=O)Nc4cccc(C#N)c4)cc3C(=O)N2C)O1 | -4.8 | · | · | · | · | ·
Cn1c(SCC#N)nnc1-c1ccc2c(c1)OCO2 | -2.8 | · | 2.3 | -3.2 | -3.3 | 11.1
CCCc1cc(C(=O)NC2CCCC2)no1 | 30.0 | 49.9 | 5.6 | 2.0 | 18.6 | 13.7
COc1ccc(/C=C/C(=O)NC(=S)N2CCN(c3ccccn3)CC2)cc1OC | · | -6.4 | -7.0 | -3.2 | -0.7 | 4.0
O=C(O)c1nnsc1-c1csnn1 | · | 19.4 | · | 1.7 | -1.0 | ·
COc1cc(CNCc2ccccn2)ccc1OCc1ccc(Cl)c(Cl)c1 | 35.7 | 105.1* | 24.2 | -1.7 | 24.8 | 24.3
NC(=O)N/N=C/c1cccc(OCc2ccc(F)cc2)c1 | · | -3.9 | -73.6* | 1.3 | 2.4 | -78.4
COC(=O)c1[nH]c2ccc(Br)cc2c1NC(=O)CN1CCCc2ccccc21 | · | -23.3 | 37.9 | -6.8 | -8.1 | 56.5*
O=C(CSCc1ccccc1)Nc1cccc(F)c1 | · | 95.4* | · | 1.9 | 62.7* | ·
C[C@H](CO)N1C[C@H](C)[C@H](CN(C)Cc2ccc(C(=O)Nc3ccccc3N)cc2)Oc2ccc(NC(=O)Cc3cn(C)c4ccccc34)cc2C1=O | -14.8 | · | · | · | · | ·
COc1ccc(CN(C)C[C@H]2OCCCC[C@H](C)Oc3ccc(NC(=O)Nc4ccc(OC)cc4)cc3C(=O)N([C@@H](C)CO)C[C@@H]2C)cc1 | -3.5 | · | · | · | · | ·
CCCc1cc(C(=O)NC2CCCCC2)no1 | 42.8* | 65.8 | 19.7 | 3.3 | 33.2* | 16.4
O=C(Nc1ccc2c(c1)OCCO2)c1cccc(S(=O)(=O)N2CCOCC2)c1 | ? | 54.7 | 10.7 | 2.5 | 45.1* | 19.4
COc1cccc(CNC(=O)C(Cc2ccccc2)n2cccc2)c1 (stereo not given) | · | 12.9 | 5.7 | 2.7 | 44.4* | 3.4
O=C(CCc1nnc(-c2ccc(-c3ccccc3)cc2)o1)N1CCCCC1 | · | 19.9 | 11.9 | -9.0 | -0.5 | 12.1
